In article PMC3218832 one finds binding signal data, which are given here for 15 sequences.

Targets include RELARELA (p65 homodimer) (Homo sapiens, UniProt Q04206 1-307); p50p50 homodimer (Homo sapiens, UniProt P19838 7-356); RELB subunit;p50 subunit (Homo sapiens;Homo sapiens, UniProt Q01201;P19838 120-401;7-356).
Holding throughout (assay): protein binding microarray; high values mean tight binding
What all share (conditions): dsDNA, one strand shown

The target in another experiment is T1, p52p52 homodimer (Homo sapiens, UniProt Q00653 4-332).
T1 sequence: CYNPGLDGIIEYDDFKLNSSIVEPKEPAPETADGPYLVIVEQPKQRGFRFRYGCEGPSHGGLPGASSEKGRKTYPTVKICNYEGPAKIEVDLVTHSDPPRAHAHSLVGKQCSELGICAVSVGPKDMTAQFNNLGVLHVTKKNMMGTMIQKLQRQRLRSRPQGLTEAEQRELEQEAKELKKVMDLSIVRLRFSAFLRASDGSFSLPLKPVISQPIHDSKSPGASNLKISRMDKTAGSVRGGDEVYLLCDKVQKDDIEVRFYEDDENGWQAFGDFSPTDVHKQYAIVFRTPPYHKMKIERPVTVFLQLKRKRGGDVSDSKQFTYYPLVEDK

The target of experiment [1] is RELA (p65) subunit of heterodimer;p50 subunit (Homo sapiens;Homo sapiens, UniProt Q04206;P19838 1-307;7-356).
The target in experiment [2] is RELA (p65) subunit of heterodimer;p52 subunit (Homo sapiens;Homo sapiens, UniProt Q04206;Q00653 1-307;4-332).
A further experiment has as its target T2, RELB subunit;p52 subunit (Homo sapiens;Homo sapiens, UniProt Q01201;Q00653 120-401;4-332).
T2 sequence 1: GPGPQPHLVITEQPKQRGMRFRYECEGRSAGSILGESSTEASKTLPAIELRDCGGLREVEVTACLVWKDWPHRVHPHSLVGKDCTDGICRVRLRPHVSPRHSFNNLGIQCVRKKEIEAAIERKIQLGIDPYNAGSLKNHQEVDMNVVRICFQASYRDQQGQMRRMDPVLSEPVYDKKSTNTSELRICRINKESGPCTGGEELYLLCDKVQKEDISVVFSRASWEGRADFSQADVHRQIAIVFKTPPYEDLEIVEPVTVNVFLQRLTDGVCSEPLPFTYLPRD
T2 sequence 2: T1 sequence

Experiment [3] has as its target C-Rel subunit;p50 subunit (Homo sapiens;Homo sapiens, UniProt Q04864;P19838 1-285;7-356).
Experiment [4] addresses T3, C-Rel subunit;p52 subunit (Homo sapiens;Homo sapiens, UniProt Q04864;Q00653 1-285;4-332).
T3 sequence 1: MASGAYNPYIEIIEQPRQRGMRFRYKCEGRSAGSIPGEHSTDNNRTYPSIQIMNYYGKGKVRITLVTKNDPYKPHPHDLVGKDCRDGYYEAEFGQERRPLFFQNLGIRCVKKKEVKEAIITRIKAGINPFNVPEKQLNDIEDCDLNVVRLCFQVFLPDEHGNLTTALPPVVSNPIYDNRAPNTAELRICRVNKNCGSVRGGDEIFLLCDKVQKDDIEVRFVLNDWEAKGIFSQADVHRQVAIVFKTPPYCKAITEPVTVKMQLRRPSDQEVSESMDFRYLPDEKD
T3 sequence 2: T1 sequence

p50p50 homodimer, sequence (P19838 7-356): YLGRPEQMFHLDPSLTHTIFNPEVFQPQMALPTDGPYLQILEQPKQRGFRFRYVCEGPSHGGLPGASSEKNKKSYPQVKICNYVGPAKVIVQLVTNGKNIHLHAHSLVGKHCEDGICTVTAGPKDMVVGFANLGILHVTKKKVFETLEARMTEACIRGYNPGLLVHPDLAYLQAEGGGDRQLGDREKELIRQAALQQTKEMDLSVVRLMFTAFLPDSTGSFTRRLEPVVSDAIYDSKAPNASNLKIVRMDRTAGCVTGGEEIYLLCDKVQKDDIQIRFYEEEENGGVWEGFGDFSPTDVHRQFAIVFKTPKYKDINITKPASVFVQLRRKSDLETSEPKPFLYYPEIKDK
RELARELA (p65 homodimer), sequence (Q04206 1-307): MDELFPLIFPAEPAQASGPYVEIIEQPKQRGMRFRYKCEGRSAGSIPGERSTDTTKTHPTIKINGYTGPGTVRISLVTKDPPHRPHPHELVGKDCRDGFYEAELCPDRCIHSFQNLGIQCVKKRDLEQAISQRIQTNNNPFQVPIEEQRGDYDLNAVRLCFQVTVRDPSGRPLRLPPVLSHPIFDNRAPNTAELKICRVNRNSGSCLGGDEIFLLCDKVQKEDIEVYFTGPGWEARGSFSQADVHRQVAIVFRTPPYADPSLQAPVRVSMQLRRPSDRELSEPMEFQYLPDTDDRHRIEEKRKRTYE
RELA (p65) subunit of heterodimer;p50 subunit, sequence (Q04206 1-307, chain 1 of 2): as the sequence (Q04206 1-307) above
RELA (p65) subunit of heterodimer;p50 subunit, sequence (P19838 7-356, chain 2 of 2): as the sequence (P19838 7-356) above

For GAATTGTCCCC, the binding signal with RELARELA (p65 homodimer) was found to be 1.03 z-score; with p50p50 homodimer, 1.37 z-score; with p52p52 homodimer, 1.34 z-score; in experiment [1], 1.38 z-score; in experiment [2], 1.18 z-score; with RELB subunit;p50 subunit, 1.38 z-score. In addition, the binding signal with RELB subunit;p52 subunit worked out at 1.61 z-score; in experiment [3] it was 1.27 z-score; in experiment [4], 0.963 z-score.
Turning to AGGTTGGCCCC, the binding signal is -0.789 z-score with RELARELA (p65 homodimer); -0.369 z-score with p50p50 homodimer; -0.374 z-score in the experiment with p52p52 homodimer; -0.277 z-score in experiment [1]; -0.287 z-score in experiment [2]; -0.0488 z-score with RELB subunit;p50 subunit. The results for the binding signal (with RELB subunit;p52 subunit; in experiment [3]; in [4]) were -0.238 z-score, -0.00473 z-score and 0.0517 z-score, respectively.
Take GAAGAGTTCCC: the binding signal was 0.742 z-score in the experiment with RELARELA (p65 homodimer); 0.281 z-score with p50p50 homodimer; -0.0634 z-score with p52p52 homodimer; 0.27 z-score in experiment [1]; 0.0483 z-score in experiment [2]; 0.132 z-score with RELB subunit;p50 subunit. The values for the binding signal (in the experiment with RELB subunit;p52 subunit; in [3]; in [4]) were -0.0744 z-score, 0.46 z-score and 0.057 z-score, respectively.
For CGAGACGCCCC, the binding signal with RELARELA (p65 homodimer) is -0.513 z-score; with p50p50 homodimer, 0.148 z-score; with p52p52 homodimer it was -0.0437 z-score; in experiment [1], 0.0369 z-score; in experiment [2] it was -0.155 z-score; with RELB subunit;p50 subunit, 0.237 z-score. Further, the binding signal was 0.231 z-score in the experiment with RELB subunit;p52 subunit, 0.27 z-score in experiment [3] and -0.0784 z-score in experiment [4].
Regarding GAGTAAGCCCC, the binding signal is -0.458 z-score with RELARELA (p65 homodimer); 0.604 z-score with p50p50 homodimer; 0.178 z-score in the experiment with p52p52 homodimer; 0.392 z-score in experiment [1]; 0.155 z-score in [2]; 0.171 z-score with RELB subunit;p50 subunit. Moreover, the binding signal in the experiment with RELB subunit;p52 subunit was 0.116 z-score; in experiment [3], 0.263 z-score; in experiment [4], 0.236 z-score.
As for CGGGTATTCCT, the binding signal was determined as 1.71 z-score with RELARELA (p65 homodimer); 0.73 z-score in the experiment with p50p50 homodimer; 1.4 z-score with p52p52 homodimer; 0.593 z-score in experiment [1]; 1.06 z-score in [2]; 0.353 z-score in the experiment with RELB subunit;p50 subunit. Also, the binding signal was determined as 0.712 z-score in the experiment with RELB subunit;p52 subunit, 0.468 z-score in experiment [3] and 1.22 z-score in experiment [4].
On to CGGGAACCCCC, for which the binding signal in the experiment with RELARELA (p65 homodimer) was 2.26 z-score; with p50p50 homodimer, 0.986 z-score; in the experiment with p52p52 homodimer, 2.98 z-score; in experiment [1], 2.47 z-score; in [2], 2.46 z-score; with RELB subunit;p50 subunit it was 1.67 z-score. The binding signal is 2.34 z-score with RELB subunit;p52 subunit, 2.01 z-score in experiment [3] and 2.86 z-score in experiment [4].
AAGGATACCCC: the binding signal stood at 0.0433 z-score in the experiment with RELARELA (p65 homodimer); 0.446 z-score with p50p50 homodimer; 0.189 z-score in the experiment with p52p52 homodimer; 0.436 z-score in experiment [1]; 0.502 z-score in experiment [2]; 0.457 z-score with RELB subunit;p50 subunit. Also, the binding signal with RELB subunit;p52 subunit came out at 0.95 z-score; in [3], 0.507 z-score; in [4], 0.247 z-score.
On to AAGGGCCCCCT, for which the binding signal with RELARELA (p65 homodimer) was -0.998 z-score; with p50p50 homodimer, 0.884 z-score; with p52p52 homodimer, 0.332 z-score; in experiment [1], 0.446 z-score; in experiment [2], 0.569 z-score; with RELB subunit;p50 subunit it was 0.703 z-score. Besides, the values for the binding signal (in the experiment with RELB subunit;p52 subunit; in [3]; in experiment [4]) were 1.14 z-score, 0.138 z-score and 0.261 z-score, respectively.
As to GGAAAGATCCT, the binding signal with RELARELA (p65 homodimer) was -0.0836 z-score; in the experiment with p50p50 homodimer, -1.25 z-score; in the experiment with p52p52 homodimer it was -0.674 z-score; in experiment [1], -0.749 z-score; in experiment [2] it was -0.654 z-score; with RELB subunit;p50 subunit it was -0.932 z-score. The binding signal with RELB subunit;p52 subunit was -0.789 z-score; in experiment [3], -0.978 z-score; in experiment [4], -0.449 z-score.
Consider AGATAAGCCCT, for which the binding signal with RELARELA (p65 homodimer) was -0.464 z-score; in the experiment with p50p50 homodimer it was -1.05 z-score; with p52p52 homodimer it was -0.697 z-score; in [1], -0.764 z-score; in [2], -0.927 z-score; with RELB subunit;p50 subunit, -1.1 z-score. The binding signal in the experiment with RELB subunit;p52 subunit was -0.798 z-score; in [3] it was -0.985 z-score; in experiment [4], -0.712 z-score.
As to AAGAGGCTCCC, the binding signal with RELARELA (p65 homodimer) is -0.428 z-score; with p50p50 homodimer, -1.01 z-score; in the experiment with p52p52 homodimer it was -0.505 z-score; in [1], -0.958 z-score; in experiment [2], -0.845 z-score; in the experiment with RELB subunit;p50 subunit, -0.665 z-score. Also, the binding signal with RELB subunit;p52 subunit was -0.714 z-score; in experiment [3] it was -1.12 z-score; in experiment [4], -0.72 z-score.
Turning to AAGGGTTTCCC, the binding signal in the experiment with RELARELA (p65 homodimer) was 2.18 z-score; with p50p50 homodimer it was 0.668 z-score; with p52p52 homodimer it was 1.31 z-score; in experiment [1], 1.15 z-score; in [2] it was 1.43 z-score; with RELB subunit;p50 subunit, 0.696 z-score. The binding signal came to 1.17 z-score in the experiment with RELB subunit;p52 subunit, 1.07 z-score in [3] and 1.57 z-score in [4].
With CAGGTGCTCCT, the binding signal was -0.953 z-score in the experiment with RELARELA (p65 homodimer); -0.0506 z-score in the experiment with p50p50 homodimer; 0.0612 z-score with p52p52 homodimer; -0.571 z-score in experiment [1]; -0.266 z-score in experiment [2]; -0.45 z-score in the experiment with RELB subunit;p50 subunit. The results for the binding signal (in the experiment with RELB subunit;p52 subunit; in experiment [3]; in experiment [4]) were -0.443 z-score, -1.31 z-score and -0.565 z-score, respectively.
GGGGATTCCCT: the binding signal in the experiment with RELARELA (p65 homodimer) was found to be 3.57 z-score; in the experiment with p50p50 homodimer, 1.37 z-score; with p52p52 homodimer it was 3.18 z-score; in experiment [1], 2.6 z-score; in [2], 3.05 z-score; with RELB subunit;p50 subunit, 2.45 z-score. The figures for the binding signal (in the experiment with RELB subunit;p52 subunit; in [3]; in experiment [4]) were 2.75 z-score, 2.76 z-score and 3.46 z-score, respectively.
